Results: PubChem BioAssay AID1159580 (chemical genetic matrix, 2015)
In all, about 5,500 compounds went through this assay and about 2,000 (36%) were called active. About 18% were inconclusive and are not listed. No stated cut-off is given here; in the data, active means normalized growth mostly below about 0.91 (no sharp cut-off); inconclusive means no clear call, values can overlap the other calls; inactive means mostly above about 0.92. The list shows a part of the results.

Assay: chemical genetic growth profiling, strain panel (AID 1159580);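 further: tested at 20 µM; growth read once vehicle control cultures reached saturation at 30 °C; 1 = growth at the plate median or of vehicle wells; lower values mean less growth of the strain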
Conditions: growth OD

Measured: normalized growth

CC1=NCCc2c1[nH]c1cc(O)ccc21
inactive: S. cerevisiae deletion strains, locus YJR075W, strain HOC1, active compounds read low 0.988 | S. cerevisiae deletion strains, locus YKL009W, strain mrt4, active compounds read low 0.951 | S. cerevisiae deletion strains, locus YKL068W, active compounds read low 0.993 | S. cerevisiae deletion strains, locus YKL085W, strain MDH1 (second series), active compounds read low 0.988 | S. cerevisiae deletion strains, locus YKL085W, strain MDH1, active compounds read low 0.988 | S. cerevisiae deletion strains, locus YKL160W, strain elf1, active compounds read low 0.955 | S. cerevisiae deletion strains, locus YKL190W, strain CNB1, active compounds read low 0.999 | S. cerevisiae deletion strains, locus YKR001C, strain vps1, active compounds read low 0.993 | S. cerevisiae deletion strains, locus YKR026C, strain gcn3, active compounds read low 0.989 | S. cerevisiae deletion strains, locus YKR091W, strain srl3, active compounds read low 0.988 | S. cerevisiae deletion strains, locus YLL001W, strain dnm1, active compounds read low 0.984 | S. cerevisiae deletion strains, locus YLL026W, active compounds read low 0.992 | S. cerevisiae deletion strains, locus YLL041C, strain sdh2, active compounds read low 0.97 | S. cerevisiae deletion strains, locus YLR027C, strain aat2, active compounds read low 0.985 | S. cerevisiae deletion strains, locus YLR039C, strain RIC1, active compounds read low 0.993 | S. cerevisiae deletion strains, locus YLR058C, strain SHM2, active compounds read low 0.971 | S. cerevisiae deletion strains, locus YLR102C, strain apc9, active compounds read low 0.993 | S. cerevisiae deletion strains, locus YLR113W, strain HOG1, active compounds read low 1 | S. cerevisiae deletion strains, locus YLR221C, strain rsa3, active compounds read low 1.03 | S. cerevisiae deletion strains, locus YLR258W, strain gsy2, active compounds read low 0.967 | S. cerevisiae deletion strains, locus YLR262C, strain YPT6 (second series), active compounds read low 0.989 | S. cerevisiae deletion strains, locus YLR262C, strain YPT6, active compounds read low 0.95 | S. cerevisiae deletion strains, locus YLR268W, strain sec22, active compounds read low 1.05 | S. cerevisiae deletion strains, locus YLR320W, strain mms22, active compounds read low 1.03 | S. cerevisiae deletion strains, locus YLR330W, strain CHS5, active compounds read low 0.996 | S. cerevisiae deletion strains, locus YLR342W, strain FKS1 (second series), active compounds read low 0.996 | S. cerevisiae deletion strains, locus YLR342W, strain FKS1, active compounds read low 0.992 | S. cerevisiae deletion strains, locus YLR357W, strain rsc2, active compounds read low 0.973 | S. cerevisiae deletion strains, locus YLR370C, strain arc18, active compounds read low 0.973 | S. cerevisiae deletion strains, locus YLR371W, strain rom2, active compounds read low 0.978 | S. cerevisiae deletion strains, locus YLR384C, strain iki3, active compounds read low 0.994 | S. cerevisiae deletion strains, locus YLR418C, strain cdc73, active compounds read low 0.995 | S. cerevisiae deletion strains, locus YML016C, strain PPZ1, active compounds read low 0.997 | S. cerevisiae deletion strains, locus YML032C, strain rad52, active compounds read low 0.995 | S. cerevisiae deletion strains, locus YML120C, strain ndi1, active compounds read low 0.962 | S. cerevisiae deletion strains, locus YML124C, strain tub3, active compounds read low 0.988 | S. cerevisiae deletion strains, locus YMR058W, strain fet3, active compounds read low 0.994 | S. cerevisiae deletion strains, locus YMR078C, strain ctf18, active compounds read low 0.979 | S. cerevisiae deletion strains, locus YMR125W, strain sto1, active compounds read low 0.928 | S. cerevisiae deletion strains, locus YMR129W, active compounds read low 0.986 | S. cerevisiae deletion strains, locus YMR205C, strain PFK2, active compounds read low 0.95 | S. cerevisiae deletion strains, locus YMR223W, strain ubp8, active compounds read low 0.961 | S. cerevisiae deletion strains, locus YMR231W, strain pep5, active compounds read low 0.991 | S. cerevisiae deletion strains, locus YMR263W, strain SAP30, active compounds read low 0.99 | S. cerevisiae deletion strains, locus YMR307W, strain GAS1, active compounds read low 0.987 | S. cerevisiae deletion strains, locus YNL067W, strain RPL9B, active compounds read low 1.02 | S. cerevisiae deletion strains, locus YNL071W, strain lat1, active compounds read low 0.981 | S. cerevisiae deletion strains, locus YNL128W, strain TEP1, active compounds read low 0.97 | S. cerevisiae deletion strains, locus YNL153C, strain GIM3, active compounds read low 1 | S. cerevisiae deletion strains, locus YNL183C, strain NPR1, active compounds read low 0.928 | S. cerevisiae deletion strains, locus YNL209W, strain ssb2, active compounds read low 0.988 | S. cerevisiae deletion strains, locus YNL233W, strain BNI4, active compounds read low 1 | S. cerevisiae deletion strains, locus YNL248C, strain rpa49, active compounds read low 0.926 | S. cerevisiae deletion strains, locus YNL250W, strain rad50, active compounds read low 0.981 | S. cerevisiae deletion strains, locus YNL271C, strain bni1, active compounds read low 1 | S. cerevisiae deletion strains, locus YNL298W, strain CLA4, active compounds read low 0.985 | S. cerevisiae deletion strains, locus YNL307C, strain MCK1, active compounds read low 0.988 | S. cerevisiae deletion strains, locus YNL322C, strain KRE1 (second series), active compounds read low 0.981 | S. cerevisiae deletion strains, locus YNL322C, strain KRE1, active compounds read low 0.992 | S. cerevisiae deletion strains, locus YNR049C, strain mso1, active compounds read low 0.97 | S. cerevisiae deletion strains, locus YNR052C, strain pop2, active compounds read low 0.995 | S. cerevisiae deletion strains, locus YOL006C, strain TOP1, active compounds read low 1.04 | S. cerevisiae deletion strains, locus YOL012C, strain htz1 1.3 | S. cerevisiae deletion strains, locus YOL147C, strain pex11, active compounds read low 0.998 | S. cerevisiae deletion strains, locus YOR001W, strain rrp6, active compounds read low 1.01 | S. cerevisiae deletion strains, locus YOR061W, strain CKA2, active compounds read low 0.978 | S. cerevisiae deletion strains, locus YOR069W, strain VPS5, active compounds read low 0.973 | S. cerevisiae deletion strains, locus YOR070C, strain gyp1, active compounds read low 1.01 | S. cerevisiae deletion strains, locus YOR080W, strain dia2, active compounds read low 1.01 | S. cerevisiae deletion strains, locus YOR083W, strain WHI5, active compounds read low 0.954 | S. cerevisiae deletion strains, locus YOR106W, strain vam3, active compounds read low 0.93 | S. cerevisiae deletion strains, locus YOR136W, strain idh2, active compounds read low 0.985 | S. cerevisiae deletion strains, locus YOR144C, strain elg1, active compounds read low 0.994 | S. cerevisiae deletion strains, locus YOR184W, strain ser1, active compounds read low 0.969 | S. cerevisiae deletion strains, locus YOR231W, strain MKK1, active compounds read low 0.985 | S. cerevisiae deletion strains, locus YOR265W, strain rbl2, active compounds read low 0.976 | S. cerevisiae deletion strains, locus YOR270C, strain vph1, active compounds read low 1.02 | S. cerevisiae deletion strains, locus YOR290C, strain snf2, active compounds read low 0.911 | S. cerevisiae deletion strains, locus YOR316C, strain cot1, active compounds read low 0.992 | S. cerevisiae deletion strains, locus YPL051W, strain arl3, active compounds read low 1.01 | S. cerevisiae deletion strains, locus YPL055C, strain LGE1, active compounds read low 0.956 | S. cerevisiae deletion strains, locus YPL078C, strain atp4, active compounds read low 0.928 | S. cerevisiae deletion strains, locus YPL106C, strain sse1, active compounds read low 0.943 | S. cerevisiae deletion strains, locus YPL240C, strain hsp82, active compounds read low 0.992 | S. cerevisiae deletion strains, locus YPL241C, strain CIN2, active compounds read low 0.996 | S. cerevisiae deletion strains, locus YPL256C, strain CLN2, active compounds read low 0.991 | S. cerevisiae deletion strains, locus YPR119W, strain clb2, active compounds read low 0.989 | S. cerevisiae deletion strains, locus YPR141C, strain kar3, active compounds read low 0.981 | S. cerevisiae deletion strains, locus YPR163C, strain tif3, active compounds read low 1 | S. cerevisiae deletion strains, locus YPR167C, strain met16, active compounds read low 0.998 | S. cerevisiae deletion strains, strain wtn01, active compounds read low 0.992 | S. cerevisiae strains, strain wild type, active compounds read low 0.988
